# Assay outcomes from PubChem.
# This is a sample that favours compounds with a hit; in the whole collection about 4.6% have one here.
# D1 ag = agonists of human D1 dopamine receptor; HEK293 T-REx D1 cells, calcium flux, agonist mode; AID 504660; 1% of 360,000 active; activation, % at 2 µM; further: 0% is about no effect
#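 Agonism was scored from calcium flux recorded over 180 s (1 read/s) after pintool compound addition, following a 10-cycle baseline. Cells were inducible force-coupled HEK293 TREx D1, plated overnight at 30 C and loaded with no-wash calcium dye.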
# D1 potentiator = human D1 dopamine receptor positive modulation; P21728; HEK293 TREx D1 cells, calcium flux, dopamine EC20 potentiation; potentiation, % at 10 µM; 0.036% of 360,000 active; in the data active means potentiation above about 30%; further: 0% is about no effect
# D1 antagonist = antagonists of human D1 dopamine receptor; P21728; HEK293 TREx D1 cells, calcium flux, dopamine EC80; active compounds read low; activity change, negative = inhibition, % at 10 µM; 3.2% of 360,000 active; AID 504652; in the data active means activity change below about -30%; further: on the % scale 0 is the no-effect control and ±100 the full control effect
#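 Antagonism measured as reduced calcium response to an EC80 dopamine addition following 180 s compound pre-read; cells were inducible HEK293 Trex D1 plated overnight at 30 C, read kinetically at 1 cycle/sec.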
# TRHR agonist = agonists of human TRH receptor | P34981 | TRHR cells, calcium flux fluo-8, FDSS agonist mode | activation, % at 2 µM | 0.18% of 360,000 active | AID 493084; further: 0% is about no effect
# Target sequence (P34981 whole entry, looked up): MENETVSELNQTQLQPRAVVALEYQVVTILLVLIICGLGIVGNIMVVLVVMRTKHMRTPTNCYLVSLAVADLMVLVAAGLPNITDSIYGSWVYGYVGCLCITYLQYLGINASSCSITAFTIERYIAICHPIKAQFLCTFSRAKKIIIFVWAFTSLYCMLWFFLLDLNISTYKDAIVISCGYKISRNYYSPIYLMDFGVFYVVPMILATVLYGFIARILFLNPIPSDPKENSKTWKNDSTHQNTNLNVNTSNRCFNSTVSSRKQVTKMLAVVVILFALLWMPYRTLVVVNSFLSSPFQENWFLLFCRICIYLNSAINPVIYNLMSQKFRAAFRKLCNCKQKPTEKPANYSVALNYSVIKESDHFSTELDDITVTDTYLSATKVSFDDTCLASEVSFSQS
#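 TRHR-expressing cells, plated overnight in medium with 10% serum, were loaded with fluo-8 calcium dye at room temperature. After a 10 s baseline, library compound was pin-added and calcium release was recorded kinetically (ex 480/em 530) as agonist response.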
# TRHR PAM = allosteric enhancers of human TRH receptor; P34981; TRHR cells, fluo-8 calcium fluorescence, EC20 TRH enhancement; enhancement, % at 2 µM; 0.66% of 360,000 active; AID 493056; in the data active means enhancement above about 30%; further: 0% is about no effect
#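 TRHR-expressing cells loaded with fluo-8 calcium dye were read kinetically (ex 480/em 530) during compound addition, then stimulated with an EC20 of TRH (10 nM final). Enhancement of the Gq-mediated intracellular calcium response was scored.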
# Active calls of the source: *; . = not tested or not shown. Unless noted, no stated cut-off is given here; in the data, active means activation above about 30%; inactive means the rest.
SMILES,D1 ag,D1 potentiator,D1 antagonist,TRHR agonist,TRHR PAM
CC(=O)NCCCc1nc2ccccc2n1Cc1ccccc1C,42.5*,-11.8,5.5,0.1,0.7
COC(=O)CCCC(=O)N1CCCC(C(=O)c2ccc(-c3ccccc3)cc2)C1 (stereo not given),4.0,-8.6,-30.0*,-1.0,3.5
CCc1ccc2[nH]c(=O)c(C(c3nnnn3Cc3ccc(OC)cc3)N3CCOCC3)cc2c1 (stereo not given),0.2,3.9,-43.9*,-0.2,4.4
COC(=O)c1ccccc1NC(=O)C1=CC(c2ccc(C)cc2)=NS(=O)(=O)N1C,3.4,-0.2,4.1,0.7,4.8
COCCCNC(=S)N1CCCN(c2nc3cc(C)c(C)cc3cc2C#N)CC1,-0.1,-1.1,6.8,-1.2,1.9
CCOc1ccc(N(CC)S(=O)(=O)N2CCCC(C(=O)NCc3ccccc3OCC)C2)cc1 (stereo not given),12.7,-4.7,-0.8,1.0,-17.0
Fc1ccc(-c2n[nH]c(=S)n2Cc2ccccc2)cc1,-0.9,-6.0,-3.1,-1.6,-4.6
CCNc1nc(SCC(N)=O)nc2sc3c(c12)CCN(C)C3,33.3*,-3.6,-5.0,-0.6,-2.0
CCOc1ccc(OCC)c(NC(=O)c2cc(S(=O)(=O)N3CCc4ccccc43)cn2C)c1,-0.5,-3.4,-7.9,0.1,9.9
O=C1CC(C(=O)N2CCc3ccccc32)CN1c1ccccc1 (stereo not given),-0.3,-2.3,-30.8*,-0.1,-4.1
COc1cc(C=O)ccc1OCCOc1ccccc1[N+](=O)[O-],5.5,-4.0,-37.3*,1.1,13.9
Cc1[nH]c2ccc(-c3nnc(SCC(=O)c4ccc(F)cc4)o3)cc2c1C,2.3,-7.5,-40.1*,0.8,5.4
Cc1noc(C(=O)Nc2c(C)nn(Cc3ccccc3)c2C)c1Cl,0.6,-5.7,-51.0*,-0.1,3.1
Cc1nn(CCCC(=O)NCc2cccc(Cl)c2)c(=O)c2c1sc1ccccc12,1.5,-0.5,-14.9,0.2,-1.7
CCN1/C(=C/C=C/c2oc3ccc4ccccc4c3[n+]2CC)Oc2ccc3ccccc3c21,92.5*,-3.0,2.2,31.4*,-0.5
Cc1ccc(NC(=O)C(NC2CCCc3ccccc32)c2ccccc2)cc1Cl (stereo not given),8.9,6.8,-22.7,-0.4,32.4*
COc1ccc(OC)c(CNC(=O)c2nn(-c3ccc(OC)c(Cl)c3)c(=O)c3c2c2ccccc2n3C)c1,1.7,0.8,-2.1,-0.9,14.1
COC(=O)c1ccc(S(=O)(=O)NCc2ccc(OC)cc2)n1C,6.8,2.9,-3.0,0.9,-0.3
CS(=O)(=O)c1cccc(C(=O)NCc2ccccc2)c1,0.8,8.5,7.7,-0.7,-2.7
Cc1ccc(NC(=O)C(Cc2ccccc2)n2cccc2)cc1C (stereo not given),1.0,-7.3,-9.2,0.4,-7.1
CC1C(=O)N2CCCc3cc(S(=O)(=O)Nc4ccc(Br)cc4F)cc1c32 (stereo not given),-0.5,-1.6,-30.2*,-0.2,0.1
COc1ccc(N(CC(=O)Nc2c(C)n(C)n(-c3ccccc3)c2=O)S(=O)(=O)c2ccc(C)cc2)cc1,2.5,-5.0,-4.7,-0.5,30.5*
CN1CCCN(C(=O)CSc2ccccc2)CC1,-2.4,-4.5,30.3,0.4,31.4*
COc1ccc(NC(=O)c2oc3ccccc3c2NC(=O)COc2ccc(F)cc2)c(OC)c1,2.9,-0.3,5.0,0.3,38.7*
CC(=O)c1sc2nc(-c3cccs3)ccc2c1N,11.3,-2.4,0.8,-1.1,-5.0
SMILES,D1 ag,D1 potentiator,D1 antagonist,TRHR agonist,TRHR PAM
Cn1cc(S(=O)(=O)N2CCCC2)cc1C(=O)NCc1ccc(Cl)cc1,2.1,-6.0,-33.2*,-0.2,0.3
COc1ccccc1OCC(=O)N(Cc1ccc(N(C)C)cc1)CC1CCCO1 (stereo not given),1.0,-3.1,-15.5,0.0,-1.6
CCCCOc1ccc(CSC(=N)N)cc1Cl,64.7*,9.8,41.6,0.4,3.3
CN1/C(=C\C(=O)c2cccc(S(=O)(=O)N3CCCCC3)c2)C(C)(C)c2ccccc21,1.4,-6.6,-4.5,0.5,30.2*
COc1ccc(CCCc2nnc(SCC(=O)Nc3ccc(F)cc3)o2)cc1C,1.4,-5.2,-50.0*,-0.7,3.1
CC(C)Oc1ccc(C(CC(=O)NCCCN(C)C)c2ccc(F)cc2)cc1 (stereo not given),2.4,-6.6,-37.2*,0.4,2.1
COc1ccc(Br)cc1CN1CCCC(C(=O)N2CCCCC2)C1 (stereo not given),0.9,-6.6,-26.0,-0.4,-3.5
Fc1cccc(CCN2CCN=C2Nc2ccccc2)c1,20.0,-4.5,-18.2,8.7,-2.3
O=c1c2c3c(sc2n(Cc2cc(=O)n4ccccc4n2)c(=O)n1-c1ccccc1)CCC3,-1.5,1.1,-3.9,0.1,5.9
Cc1ccn2c(=O)cc(COc3cccc(NC(=O)Nc4cccc(Cl)c4C)c3)nc2c1,-1.6,-1.3,15.2,0.6,2.8
CC(C)(C)c1ccc(C(=O)NCC(c2cccnc2)N2CCc3ccccc3C2)cc1 (stereo not given),2.6,1.4,7.1,-1.1,1.3
CN(CC(=O)Nc1ccc(F)cc1)C(=O)CSc1nc2ncc(Cl)cc2[nH]1,-2.1,9.5,2.7,-0.2,-0.6
O=C(NC1CC1)c1sc2ccccc2c1Cl,0.8,-3.6,-1.8,-1.4,-1.2
COc1ccc(-c2cc(C)no2)cc1S(=O)(=O)NCCCN1CCN(c2ccccc2)CC1,7.1,-16.8,-33.1*,-0.9,-0.5
CCN(Cc1ccccc1)S(=O)(=O)c1ccc(C(=O)N(CCCN(C)C)c2nc3cc4c(cc3s2)OCO4)cc1,9.3,-9.3,-65.9*,0.3,0.8
CC(=O)N1CCN(c2cc(N3CCCC3)c(F)cc2[N+](=O)[O-])CC1,0.7,-2.4,-14.3,-3.2,-4.3
O=C1N(Cc2ccccc2Cl)c2ccccc2C1(O)c1c[nH]c2ccccc12 (stereo not given),1.5,-2.1,17.1,-0.6,4.0
Cc1cc(NC(=O)c2ccc([N+](=O)[O-])cc2Cl)ccc1NC(=O)c1ccco1,2.0,-7.5,7.4,0.0,-1.6
CCCNC(=O)C1CC(=O)N(c2ccc(OCc3ccc(F)cc3)cc2)C1 (stereo not given),12.4,-8.0,-36.2*,1.7,7.4
CCc1c(-c2ccccc2)nc2ccccc2c1C(=O)NCc1ccc(C)cc1,4.0,2.5,17.5,-0.2,1.5
COc1ccccc1-c1nn2c(=O)cc(CN3CCN(C(=O)/C=C/c4ccccc4)CC3)nc2s1,1.4,-0.8,1.3,-0.5,-4.9
CCOC(=O)CSc1nc2sc3c(c2c(=O)n1-c1ccc(OC)cc1)CCN(C)C3,4.9,-3.4,-7.6,0.9,-2.7
COc1ccc(CNC(=O)COC(=O)Cc2ccc(Cl)cc2Cl)cc1,16.8,-4.0,-47.1*,-2.0,3.3
CCCOc1cccc(C2C(C(=O)c3ccco3)=C(O)C(=O)N2c2nnc(C)s2)c1 (stereo not given),76.0*,.,5.5,8.7,12.4
Cc1ccc(NC(=O)c2ccc(CN3CC(=O)N4CCCCC4C3=O)cc2)cc1C (stereo not given),1.8,-0.2,-1.7,-0.9,11.9
Cc1ccc(C(=O)N2CCN(c3cccc(Cl)c3)CC2)cc1C,2.0,-1.0,-31.8*,-0.4,4.0
Cc1ccc2c(=O)cc(C(=O)Nc3c(C(=O)c4ccccc4)oc4ccccc34)oc2c1C,-0.8,-1.1,-2.8,0.2,-1.6
